A selection: hits, their analogues and other compounds. The true share with any hit is near 3.9%.
WT yeast gro inh: growth inhibition of WT yeast, mitochondrial fusion screen; mitochondrial fusion phenotypic screen, WT strain; inhibition, % at 10 µM; 190,000 compounds, 2.1% hits; in the data active = inhibition above about 58%; tested in S. cerevisiae
Rtt109 Vps75: blocks Candida albicans Rtt109/Vps75 acetyltransferase activity | inhibition, % at 34.9 µM | Q5AAJ8 | 330,000 compounds, 0.16% hits | AID 540336 | purified Rtt109/Vps75, ThioGlo CoA-SH fluorescence, 4 h;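 active = inhibition of at least 50% in every replicate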
Platelet DG rel: modulates dense granule release in human platelets; AID 1663; inhibition, %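 (compounds screened at 7.5 µM in platelet-rich plasma)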; human platelet-rich plasma, SFLLRN dense granule ATP release, luminescence; 300,000 compounds, 0.22% hits;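 active = mean replicate score, as percent of positive control, at or above 50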
PHOSPHO1 block: blocks human PHOSPHO1 phosphatase activity. Q8TCT1. recombinant PHOSPHO1, absorbance phosphatase assay. inhibition, % at 13.3 µM. 290,000 compounds, 1.1% hits. AID 1565; in the data active = inhibition above about 60%
Target sequence (Q8TCT1 whole entry, looked up): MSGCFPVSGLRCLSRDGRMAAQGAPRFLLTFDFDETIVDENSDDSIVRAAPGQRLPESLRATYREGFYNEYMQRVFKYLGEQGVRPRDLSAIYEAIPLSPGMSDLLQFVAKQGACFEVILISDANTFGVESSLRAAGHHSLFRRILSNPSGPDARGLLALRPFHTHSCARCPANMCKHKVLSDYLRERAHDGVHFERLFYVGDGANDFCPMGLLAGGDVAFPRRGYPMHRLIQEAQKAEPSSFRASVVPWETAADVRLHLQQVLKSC
SKKanGAS inh: SKKanGAS growth inhibition; S. pyogenes SKKanGAS, kanamycin growth, BacTiter-Glo, 6 h; inhibition, % at 7.5 µM; 300,000 compounds, 1.3% hits;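 active = mean replicate score, as percent of positive control median, at least 50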;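 also: strain carries kanamycin resistance gene driven by streptokinase promoter and grows in 40 µg/ml kanamycin; loss of luminescence reflects streptokinase promoter inhibition or plain growth inhibition; 0% = median of DMSO wells and 100% = positive control at its reference dose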
TPT1 inh: inhibitors of Candida albicans tRNA 2'-phosphotransferase TPT1. recombinant caTPT1, FP RNA substrate dephosphorylation. inhibition, % at 5 µM. 300,000 compounds, 0.81% hits. AID 1962;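 active = inhibition above the mean of all tested compounds plus 3 SD, set per screening campaign, cut at about 24% in these data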;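 also: plate controls were DMSO alone for no effect and ferristatin control at 100 nM for full effect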
The depositor's hits bear a star; u = inconclusive; x = not tested or not shown.

SMILES	WT yeast gro inh	Rtt109 Vps75	Platelet DG rel	PHOSPHO1 block	SKKanGAS inh	TPT1 inh
COc1ccc(NC(=O)c2ccccc2NS(=O)(=O)c2ccc(CNC(C)=O)cc2)c(OC)c1	x	0	5	30	4	-3
NC(=S)N=Nc1ccc(NN=C(N)N)cc1	x	u	-4	-42	106*	0
Cn1nc(-c2ccccc2)c(N2CCCCC2)cc1=O	16	-3	3	15	-19	0
Cc1ccc(Cl)cc1NC1=C/C(=N\S(=O)(=O)c2cccs2)c2ccccc2C1=O	96*	2	-2	14	95*	1
Cc1ccc(S(=O)(=O)Nc2ccc(O)c3cccnc23)cc1	x	128*	0	44	16	5
CCOC(=O)CNS(=O)(=O)c1cc(-c2n[nH]c(=O)c3ccccc23)ccc1C	-34	-9	51*	-13	4	x
O=c1[nH][nH]c(-c2ccccc2O)c1C(C[N+](=O)[O-])c1ccc(Cl)cc1Cl (stereo not drawn)	-2	-3	-12	6	27	2
Cc1ccc(C(=O)NCC(=O)OCc2cccc(Br)c2)cc1	x	4	-7	x	9	4
O=C(Nc1nc2ccccc2[nH]1)C1CCCO1 (stereo not drawn)	0	0	7	5	-5	1
O=[N+]([O-])c1ccc(Sc2cccc3cccnc23)c([N+](=O)[O-])c1	7	-4	21	87*	x	1
O=c1c2c(nc3n1CCCCC3)-c1ccccc1CC21CCCCC1	78*	-4	-11	-17	7	-4
COc1ccc(Nc2nc(C(=O)N3CCc4ccccc4C3)cs2)cc1	75*	15	2	-12	6	-1
Cc1[nH]nc2c1C(c1ccco1)C(C#N)=C(N)O2 (stereo not drawn)	0	6	-3	12	1	-1
CC(C)(C)OC(=O)C[C@H]1C/C=C\C[C@H](CC(=O)N[C@H](CO)Cc2ccccc2)C(=O)N2CCC[C@H]2COC1=O	x	-1	x	x	x	x
COc1ccc(Cl)cc1NC(=O)Cn1c(C)csc1=O	x	3	x	x	x	x
Cn1c(COc2ccc(Cl)cc2)nnc1SCc1ncc(-c2ccccc2)o1	41	0	-1	80*	-1	-1
COc1ccc(Br)cc1C1CC(=O)N2CN(Cc3ccccc3)CSC2=C1C#N (stereo not drawn)	18	10	2	24	4	-1
Cc1noc2ncnc(Sc3ccccc3Cl)c12	99*	3	-1	-4	-1	-3
CCOc1ccc(N(CC(=O)NC2CCCCC2)S(=O)(=O)c2ccccc2)cc1	x	-13	-2	-4	-4	-1
O=C(Nc1ccc(Cl)c(Cl)c1)O/N=C/c1ccncc1	74*	-1	-3	-10	56*	3
Cc1ccc(-n2c(N)c(C(=O)N3CCOCC3)sc2=S)cc1	3	6	9	76*	0	-4
CCc1nnc(NC(=O)CSc2nnc(-c3ccco3)n2CCOC)s1	-1	-2	7	-3	2	-5
CCN1CCSc2ccc(C(=O)NCc3ccccc3F)cc21	x	-23	11	7	-1	0
O=C(Cn1cnc2ccccc2c1=O)N1CCc2ccccc2C1	-13	-4	-3	63*	-3	0
O=C1C2C(c3ccccc3)=NN(c3ccccc3)C2C(=O)N1c1ccccc1 (stereo not drawn)	3	0	5	-20	107*	-6
SMILES	WT yeast gro inh	Rtt109 Vps75	Platelet DG rel	PHOSPHO1 block	SKKanGAS inh	TPT1 inh
CC(C)C(=O)Nc1ccc(C(=O)N/N=C/c2cc(Br)cc(Br)c2O)cc1	-8	-6	-3	36	68*	13
COc1ccc(C2=Cc3ccc(OC(C)=O)cc3OC2)cc1	x	-9	x	x	x	x
O=C(Cn1cnc2c(OCc3ccccc3)ncnc21)N[C@H](CO)Cc1cc2ccccc2[nH]1	x	9	x	x	x	x
COc1ccc(/C=N/Nc2nc3ccccc3s2)cc1O	31	-9	54*	-7	2	x
Cc1cc(C)c2nc(N3CCCC(C(=O)N4CCN(c5ncccn5)CC4)C3)sc2c1 (stereo not drawn)	67*	0	-1	-2	13	-2
CC(C)(C)c1ccc(OCCC(=O)NC2=NCCS2)cc1	76*	0	-1	-34	37	3
COc1ccc(NC(=O)c2cccc(NC3=NC4CS(=O)(=O)CC4S3)c2)cc1Cl (stereo not drawn)	x	8	-6	28	2	-1

Bioassay records: PubChem, several laboratories
